# MARV entry inh: blocks Marburg virus binding to or entry into cells; Potency, µM (highest dose often 37.8 µM), actives largely listed as inhibitors; Marburg virus pseudotyped entry inhibition, cell reporter; hit rate 1.8% among 300,000; calls by dose curve; tested in HEK293 cells
# HCMV antiviral: inhibitors of human cytomegalovirus. HFF cells, HCMV-luciferase reporter, 72 h; stronger effect = lower value. activity change, negative = inhibition, % at 57.5 µM. hit rate 4.5% among 410,000. AID 1259415; in the data active = activity change below about -60%; inconclusive = no clear call, values can overlap the other calls; inactive = above about -39%
#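 Luciferase read-out from HCMV-luciferase-infected HFFs (MOI 1 PFU/cell) 72 h post infection at 37C; compounds added after 16 h cell attachment; activity normalized between buffer-only basal and Salinomycin (10uM) inhibitor controls.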
# Lassa entry inh: Lassa virus entry inhibition; Lassa virus pseudotype entry inhibition, cell reporter; Potency, µM (doses to about 37.9 µM), hits mostly inhibitors; hit rate 1.2% among 300,000; AID 540256; calls by dose curve; tested in HEK293 cells; also: nearly all actives have a fitted effect of over 50% in size
# VACV mCherry inh: vaccinia inhibition (mCherry reporter). hit rate 0.63% among 310,000. Potency, µM (series often up to 36.5 µM), usual class: inhibitors. Vaccinia virus mCherry reporter infection, fluorescence; calls by dose curve; tested in A549 cells; also: nearly all actives have a fitted effect of over 35% in size
# VACV Venus inh: vaccinia inhibition (Venus reporter); Vaccinia virus Venus reporter expression, fluorescence; Potency, µM (titrated, usually from 36.5 µM), most hits filed as inhibitors; hit rate 0.46% among 330,000; calls by dose curve; tested in A549 cells; also: nearly all actives have a fitted effect of over 30% in size
# FMDV antiviral: blocks foot and mouth disease virus; Potency, µM (doses to about 57.9 µM), usual class: inhibitors; FMDV antiviral cell-based qHTS; hit rate 1.2% among 410,000; calls by dose curve; tested in HEK293T cells; also: read-out not given here; nearly all actives have a fitted effect of over 45% in size
# A number is an active result; – = inactive; ? = inconclusive; · = no result shown; + = active, no number; [ ] = dose if it differs, or a comment. Sampled rows, rich in hits. Any-hit rate of the full collection: about 6.5%.
SMILES,MARV entry inh,HCMV antiviral,Lassa entry inh,VACV mCherry inh,VACV Venus inh,FMDV antiviral
CN1CCC(OC(c2ccccc2)c2ccccc2)CC1,?,–,?,–,–,–
CCCCN(CCCC)S(=O)(=O)c1ccc2oc(C(=O)NCc3ccccc3)c(C)c2c1,·,–,–,–,–,–
O=C(O)[C@H](Cc1c[nH]c2ccccc12)NS(=O)(=O)c1cccc2nsnc12,–,·,·,·,·,·
COc1ccc(CC(=O)Nc2sc3c(c2C(=O)Nc2cccc(Cl)c2)CCCCC3)cc1,·,-106,–,–,?,?
O=C(CSc1nnc(-c2ccc(F)cc2)c2ccccc12)Nc1ccccc1,–,-63,–,–,–,–
Fc1cccc(NC(=S)NCCc2ccccc2)c1,?,-79,?,–,–,–
Oc1ccc(-c2[nH]ncc2-c2ccc(Cl)cc2)c(O)c1,–,–,?,·,·,–
O=S(=O)(NC1CCCCCCC1)OCC(Cl)(Cl)Cl,·,–,·,–,?,–
CCN(CC)C(=O)CSc1nc(-c2cccs2)cc(-c2cccs2)c1C#N,?,?,18.3µM,·,·,–
Cc1nc2ccccc2n1CC(=O)NC1CCCCCC1,·,-62,·,·,·,?
COCCNC(=S)N/N=C/c1ccc(N2CCOCC2)cc1,23µM,-97,?,–,–,–
NC(=O)COc1ccc(-c2noc(COc3ccc(Cl)cc3)n2)cc1,–,–,–,–,–,–
C=C(NNC(C)=O)c1ccc(O)cc1,·,·,·,–,–,·
CN(Cc1ccccc1)[C@@H]1CC[C@@]23CCCN2C(=O)CCC[C@H]3[C@H]1Cc1ccccc1,·,–,·,·,·,·
O=C(Cn1c(=O)n(CC2CS2)c2ccccc21)N1CCCCCC1 (stereo not given),–,-70,–,–,–,–
Cc1ccc(NC(=S)NCCc2ccccc2)nc1,–,-115,–,–,–,–
O=C(NCCN1CCN(c2ccccc2)CC1)C1(S(=O)(=O)c2ccc(Cl)cc2)CC1,·,–,·,?,–,–
CCCCNc1nc(=S)n(-c2ccccc2)c(C)c1C(C)=O,?,-99,–,–,?,–
CC1CCC(NCCc2ccc3c(c2)OCO3)CC1 (stereo not given),16µM,–,–,–,–,·
CCCN1CNc2c(c(=O)[nH]c(=S)n2CCc2cccs2)C1,·,·,·,–,–,·
O=C(CCc1ccccc1)NC(c1cccs1)c1cc(Cl)c2cccnc2c1O (stereo not given),?,-102,2.8µM,8.9µM,?,–
CCCCn1c(SCC(=O)N2c3ccccc3CCc3ccccc32)nc2c1c(=O)n(C)c(=O)n2C,?,–,–,–,–,?
Cc1ccc2nc(-c3ccccc3)cc(C(=O)N(C)CC(=O)Nc3ccccc3Br)c2c1,11µM,–,?,–,–,–
C[N+](C)(C)CCCCCC[N+](C)(C)C,?,–,–,–,–,–
COc1ccc(CC(=O)Nc2sc3c(c2C(=O)Nc2ccccc2)CCCCC3)cc1,·,?,–,–[7.34 µM],–[7.34 µM],–
SMILES,MARV entry inh,HCMV antiviral,Lassa entry inh,VACV mCherry inh,VACV Venus inh,FMDV antiviral
CCOc1ccc(NC(=O)CSc2nnc3c(n2)[nH]c2ccc(S(=O)(=O)N(C)C)cc23)cc1,·,·,·,–,–,·
Cc1ccc(S(=O)(=O)N(CC(=O)N/N=C\c2cccs2)c2cccc3cccnc23)cc1,–,-63,?,–,–,–
O=C(CSc1nc2ccccc2c2nc(-c3ccccc3)nn12)Nc1ccc(F)cc1,·,+,–,–,–,–
CC(C)(C)c1cc(CCC(=O)N2CCNCC2)c(C(C)(C)C)cc1O,15µM,–,–,·,·,–
O=[N+]([O-])c1cccc(NC(=S)NCCc2ccccc2)c1,?,-95,–,?,–,?
CCOC(=O)c1cccn1C1C(=O)N(Cc2ccc(OC)cc2)c2ccc(OC)cc21 (stereo not given),·,–,·,·,·,·
CCn1c(C)c(C(C)=O)c(N2CCN(c3ccccc3)CC2)nc1=S,–,–,–,·,–,–
CC(=O)Nc1ccc(Nc2nc(-c3cc4ccccc4oc3=O)cs2)cc1,–,–,–,–,?,–
CCc1ccc(NC(=O)C2CCN(S(=O)(=O)c3cccs3)CC2)cc1,–,-65,?,–,–,?
CC1(C)CC(=O)C=C(c2ccc(COC(=O)c3ccc(Br)cc3)cc2)C1=O,·,–,·,·,·,·

# Assay outcomes: PubChem BioAssay, National Center for Advancing Translational Sciences (NCATS)
